In PubChem BioAssay (EPA / NIEHS) one finds outcome and AC50 data, which are given here for 16 compounds.

Activity calls are given as the source filed them. How the source made its calls: active means hit-call score of the fitted dose curve at least 0.9, where 1 is the maximum; inactive means score below 0.9.

Chain of Broad substrate specificity ATP-binding cassette transporter ABCG2 (Homo sapiens) (Q9UNQ0 whole entry, looked up): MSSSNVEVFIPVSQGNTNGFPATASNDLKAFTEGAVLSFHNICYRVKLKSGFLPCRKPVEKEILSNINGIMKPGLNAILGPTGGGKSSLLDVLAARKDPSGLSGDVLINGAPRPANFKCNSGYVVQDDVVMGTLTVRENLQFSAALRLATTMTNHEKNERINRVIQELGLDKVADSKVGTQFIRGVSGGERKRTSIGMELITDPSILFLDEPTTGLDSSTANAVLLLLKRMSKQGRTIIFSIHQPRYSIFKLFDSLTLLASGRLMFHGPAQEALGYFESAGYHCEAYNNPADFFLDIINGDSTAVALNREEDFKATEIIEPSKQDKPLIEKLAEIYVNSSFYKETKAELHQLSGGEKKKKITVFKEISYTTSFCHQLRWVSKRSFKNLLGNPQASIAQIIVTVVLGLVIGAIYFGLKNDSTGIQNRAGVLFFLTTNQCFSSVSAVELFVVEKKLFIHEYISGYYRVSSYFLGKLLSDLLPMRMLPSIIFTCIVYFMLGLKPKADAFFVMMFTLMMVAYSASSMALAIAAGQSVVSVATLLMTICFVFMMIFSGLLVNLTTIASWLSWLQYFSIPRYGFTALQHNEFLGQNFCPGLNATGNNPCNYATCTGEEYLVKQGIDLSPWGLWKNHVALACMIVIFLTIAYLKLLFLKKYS

Read-out in the experiment: Broad substrate specificity ATP-binding cassette transporter ABCG2 (Homo sapiens) (UniProt Q9UNQ0)
Nature of the experiment: LTEA_HepaRG_ABCG2: Life Technologies and Expression Analysis (LTEA) Assay for ABC Transporter (ABCG2) using HepaRG (AID 2283465). The following applies: mRNA level, 48 h; actives raise or lower the signal. As to the method: LTEA_HepaRG is a cell based, multiplexed-readout assay that uses HepaRG, a human liver cell line, with measurements taken at 48 hours after chemical dosing on a 96-well plate.LTEA_HepaRG_ABCG2 is one of 102 assay component(s) measured in the LTEA HepaRG cell culture assay. It is a marker of Steatosis/NR mediated transport.Data from the assay component LTEA_HepaRG_ABCG2 was analyzed into 1 endpoint. This assay endpoint, LTEA_HepaRG_ABCG2, was analyzed with bidirectional fitting relative to DMSO as the negative control and baseline of activity. Using a type of inducible reporter, measures of mRNA induction for gain or loss-of-signal activity can be used to understand regulation of transcription factor activity. To generalize the intended target to other relatable targets, this assay endpoint is annotated to the transporter intended target family, where the subfamily is ABC transporter.
A total of 1060 chemcials from the ToxCast library were tested in eight-point concentration-response experiments. Cell culture and cytotoxicity assays were conducted at Thermo Fisher Scientific's Custom Services facility (Madison, WI). A single lot of human HepaRG cells (Thermo Fisher Scientific, Frederick, MD) was used for the cell culture experiments. 96-well format collagen type I coated plates of human HepaRG cells were prepared using established methods. Briefly, cryopreserved HepaRG cells were thawed, plated at a density of approximately 100,000 cells/well in HepaRG Thaw, Plate, and General Purpose media (HPRG770, Thermo Fisher Scientific), and incubated for 48 hours. 0.5% DMSO was selected as vehicle control to balance the requisite need of DMSO in HepaRG cultures to maintain differentiation (for example, baseline metabolism, proportions of hepatocytes vs. cholangiocytes), while enabling further hepatic receptor pathway activation (for example, PXR and CAR) in response to chemical exposure. 48 hours after plating, the culture medium was replaced with HepaRG Serum-Free Incudtion Media. Cells were exposed to each test chemical in duplicate and maintained in CO2 incubators for another 48 hours. Chemical plates were thawed to room temperature and 200x concentrations of treatment groups were prepared. 8-point conentration-reponse curves were made with the highest exposure at 100 uM, followed by half-log dilutions, all in 0.5% DMSO. Each test plate contained variouse controls, induction positive controls (1mM phenobarbital), cytotoxicity positive controls ([…] aflatoxin B1), vehicle controls (0.5% DMSO), and total lysis controls (0.5% DMSO). Cell morphology images were taken using an Essen IncuCyte FLR automated microscope, with six 96-well plates imaged in about 24 minutes. Images were captured and exported and JPEG files. Spent culture media was transfered to black-well plates for the LDH assay, and remaining media was sorted at -80 C for later use. Cells were treated with RLT buffer and frozen until shipped for gene expression analysis. Total RNA was isolated from the cell suspension in 75 uL of Buffer RLT (Qiagen, Germantown, MD 20874) by Quintiles/Expression Analysis (Durham, NC) using a custom isolation procedure. Total RNA from each plate well was transferred to a preamplification plate. Fluidigm's 96.96 Dynamic ArrayTM (Fluidigm, Amsterdam, the Netherlands) technology was used for gene expression analyses by quantitative reverse transcription polymerase chain reaction (qRT-PCR, performed by Quintiles/Expression Analysis, Durham, NC)89. Standard TaqManTM Assays (Applied Biosystems/ThermoFisher Scientific, Foster City, CA) were used to assess the expression of 93 genes selected based on their selectivity and sensitivity to important hepatic receptors known to be modulated by environmental chemicals; importance in human hepatocyte functionality; and hepatotoxicity. […]
For the compound `CCCCC(CC)C(=O)O` (stereo unspecified), the result was inactive.

What is called AC50 is the concentration at which the activity in the assay is half-maximal. For `CS(=O)(=O)c1ccc([C@@H](CC2CCCC2)C(=O)Nc2cnccn2)cc1Cl`, the AC50 was 12.8 µM (active). Turning to `CCC(C)c1ccccc1O` (stereo unspecified), the compound was called inactive.

On to `OCC(CO)(CBr)CBr`, for which the outcome was inactive. In the case of `CCCCc1oc2ccccc2c1C(=O)c1cc(I)c(OCCN(CC)CC)c(I)c1`, the AC50 is 61 µM (active). With `O=C1NS(=O)(=O)c2ccccc21`, the call was inactive.

In the case of `Cc1[nH]nc2c1N=C(c1ccccc1Cl)c1cc([N+](=O)[O-])ccc1N2`, the call was inactive. Consider `CCCCCCCCCCCCOS(=O)(=O)O`, for which the compound was classed as inactive. In the case of `N=C(N)c1ccc(OCCCCCOc2ccc(C(=N)N)cc2)cc1`, the AC50 is 2.79 µM (active). In the case of `O=C(CCCN1CCC(O)(c2ccc(Cl)cc2)CC1)c1ccc(F)cc1`, the call was inactive. The same measure, in the same setting: the result for `CCCCC=O` reads “inactive”; that for `O=C(c1ccccc1)c1ccccc1`, “inactive”; that for `CN(Cc1cnc2nc(N)nc(N)c2n1)c1ccc(C(=O)N[C@@H](CCC(=O)O)C(=O)O)cc1`, “inactive”. Same read-out and setting: the result for `CCCCCCCCCCCCCCC` reads “inactive”; that for `CN(C)CCOC(c1ccccc1)c1ccccc1`, “inactive”; that for `CC(=O)Nc1ccc(O)cc1`, “inactive”.
